# Paper PMC5540273 (PLoS ONE, 2017)
# Several values for one entry are separate records, joined by “and”; a condition that tells them apart may be missing. Identical values can stand only once. Like-named read-outs stand apart in the source and are kept apart here.
# What was measured:
# HIPK2 = settings: concentration: 1 μM, replicates: in singlicate, n = 1
# HIPK3 = settings: concentration: 1 μM, replicates: in singlicate, n = 1
# HIPK4 = settings: concentration: 1 μM, replicates: in singlicate, n = 1
# HPK1 = settings: concentration: 1 μM, replicates: in singlicate, n = 1
# HUNK = settings: concentration: 1 μM, replicates: in singlicate, n = 1
# ICK = settings: concentration: 1 μM, replicates: in singlicate, n = 1
# IGF1R = settings: concentration: 1 μM, replicates: in singlicate; n = 1
# IKK-alpha = system: T1, IKK-alpha; settings: concentration: 1 μM, replicates: in singlicate, n = 1
# T1 construct: gene CHUK
# IKK-beta = system: T2, IKK-beta; settings: concentration: 1 μM, replicates: in singlicate; n = 1
# T2 construct: gene IKBKB
# IKK-epsilon = system: T3, IKK-epsilon; settings: concentration: 1 μM, replicates: in singlicate, n = 1
# T3 construct: gene IKBKE
# INSRR = settings: concentration: 1 μM, replicates: in singlicate, n = 1
# INSR = settings: concentration: 1 μM, replicates: in singlicate, n = 1
# IRAK1 = settings: concentration: 1 μM, replicates: in singlicate, n = 1
# IRAK3 = settings: concentration: 1 μM, replicates: in singlicate; n = 1
# IRAK4 = settings: concentration: 1 μM, replicates: in singlicate, n = 1
# ITK = settings: concentration: 1 μM, replicates: in singlicate, n = 1
# [1] = system: JAK1(JH1domain-catalytic); settings: concentration: 1 μM, replicates: in singlicate, n = 1
# [2] = system: JAK1(JH2domain-pseudokinase); settings: concentration: 1 μM, replicates: in singlicate, n = 1
# [3] = system: JAK2(JH1domain-catalytic); settings: concentration: 1 μM, replicates: in singlicate, n = 1
# [4] = system: JAK3(JH1domain-catalytic); settings: concentration: 1 μM, replicates: in singlicate; n = 1
# 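Further: KINOMEscan kinase panel screen.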
structure (smiles),measurement,setting,value
COc1ccc(Nc2nccc(N3CCC(NC(=O)Nc4ccc5c(c4)OCO5)C3)n2)cc1 (centres unmarked) [GSK1379745],%Inh,HIPK2,0%
same,%Inh,HIPK3,23%
same,%Inh,HIPK4,9%
same,%Inh,HPK1,67%
same,%Inh,HUNK,11%
same,%Inh,ICK,0%
same,%Inh,IGF1R,0%
same,%Inh,IKK-alpha,7%
same,%Inh,IKK-beta,9%
same,%Inh,IKK-epsilon,12%
same,%Inh,INSRR,0%
same,%Inh,INSR,0%
same,%Inh,IRAK1,11%
same,%Inh,IRAK3,11%
same,%Inh,IRAK4,6%
same,%Inh,ITK,6%
same,%Inh,[1],0%
same,%Inh,[2],0%
same,%Inh,[3],19%
same,%Inh,[4],0%
COc1cc2c(Nc3cccc(NC(=O)c4ccccc4)c3)ncnc2cc1OCCCN1CCOCC1 [GSK223810],%Inh,HIPK2,0%
same,%Inh,HIPK3,0%
same,%Inh,HIPK4,7%
same,%Inh,HPK1,55%
same,%Inh,HUNK,0%
same,%Inh,ICK,0%
same,%Inh,IGF1R,0%
same,%Inh,IKK-alpha,0%
same,%Inh,IKK-beta,0%
same,%Inh,IKK-epsilon,19%
same,%Inh,INSRR,7%
same,%Inh,INSR,10%
same,%Inh,IRAK1,0%
same,%Inh,IRAK3,41%
same,%Inh,IRAK4,0%
same,%Inh,ITK,9%
same,%Inh,[1],0%
same,%Inh,[2],0%
same,%Inh,[3],4%
same,%Inh,[4],0%
O=C(CCO)NCCn1ccc2ncnc(Nc3ccc(Oc4cccc(C(F)(F)F)c4)c(Cl)c3)c21,%Inh,HIPK2,0%
same,%Inh,HIPK3,0%
same,%Inh,HIPK4,0%
same,%Inh,HPK1,7%
same,%Inh,HUNK,0%
same,%Inh,ICK,0%
same,%Inh,IGF1R,0%
same,%Inh,IKK-alpha,0%
same,%Inh,IKK-beta,0%
same,%Inh,IKK-epsilon,0%
same,%Inh,INSRR,0%
same,%Inh,INSR,0%
same,%Inh,IRAK1,0%
same,%Inh,IRAK3,0%
same,%Inh,IRAK4,0%
same,%Inh,ITK,0%
same,%Inh,[1],0%
same,%Inh,[2],36%
same,%Inh,[3],0%
same,%Inh,[4],0%
CS(=O)(=O)CCNCc1nc(-c2ccc3ncnc(Nc4ccc(OCc5cccc(F)c5)c(Cl)c4)c3c2)cs1.Cl [GW583340],%Inh,HIPK2,0%
same,%Inh,HIPK3,0%
same,%Inh,HIPK4,0%
same,%Inh,HPK1,33%
same,%Inh,HUNK,0%
same,%Inh,ICK,0%
same,%Inh,IGF1R,0%
same,%Inh,IKK-alpha,3%
same,%Inh,IKK-beta,6%
same,%Inh,IKK-epsilon,7%
same,%Inh,INSRR,0%
same,%Inh,INSR,1%
same,%Inh,IRAK1,0%
same,%Inh,IRAK3,0%
same,%Inh,IRAK4,5%
same,%Inh,ITK,0%
same,%Inh,[1],24%
same,%Inh,[2],0%
same,%Inh,[3],0%
same,%Inh,[4],0%
O=c1cc(N2CCOCC2)nc2n(Cc3cccc(Cl)c3)ccn12 [GSK2296823],%Inh,HIPK2,0%
same,%Inh,HIPK3,18%
same,%Inh,HIPK4,0%
same,%Inh,HPK1,37%
same,%Inh,HUNK,0%
same,%Inh,ICK,19%
same,%Inh,IGF1R,1%
same,%Inh,IKK-alpha,3%
same,%Inh,IKK-beta,17%
same,%Inh,IKK-epsilon,35%
same,%Inh,INSRR,0%
same,%Inh,INSR,0%
same,%Inh,IRAK1,60%
same,%Inh,IRAK3,32%
same,%Inh,IRAK4,16%
same,%Inh,ITK,19%
same,%Inh,[1],0%
same,%Inh,[2],0%
same,%Inh,[3],10%
same,%Inh,[4],0%
COc1ccc(-c2nc3n(c2-c2ccncc2)CCC3)cc1 [SKF-104493],%Inh,HIPK2; 1 µM,11% and 0%
same,%Inh,HIPK3; 1 µM,0% and 17%
same,%Inh,HIPK4; 1 µM,2% and 0%
same,%Inh,HPK1; 1 µM,17% and 0%
same,%Inh,HUNK; 1 µM,35% and 0%
same,%Inh,ICK; 1 µM,32% and 10%
same,%Inh,IGF1R,0%
same,%Inh,IKK-alpha; 1 µM,1% and 0%
same,%Inh,IKK-beta,0%
same,%Inh,IKK-epsilon; 1 µM,0% and 20%
same,%Inh,INSRR; 1 µM,1% and 0%
same,%Inh,INSR; 1 µM,5% and 0%
same,%Inh,IRAK1; 1 µM,12% and 0%
same,%Inh,IRAK3,0%
same,%Inh,IRAK4; 1 µM,0% and 2%
same,%Inh,ITK; 1 µM,0% and 1%
same,%Inh,[1]; 1 µM,0% and 9%
same,%Inh,[2]; 1 µM,43% and 41%
same,%Inh,[3]; 1 µM,11% and 0%
same,%Inh,[4],0%
CCCc1ccc(S(=O)(=O)NC2CCN(c3ccnc(Nc4ccc(OC)cc4)n3)C2)cc1 (centres unmarked) [GSK1379737],%Inh,HIPK2,0%
same,%Inh,HIPK3,8%
same,%Inh,HIPK4,0%
same,%Inh,HPK1,31%
same,%Inh,HUNK,10%
same,%Inh,ICK,0%
same,%Inh,IGF1R,8%
same,%Inh,IKK-alpha,36%
same,%Inh,IKK-beta,0%
same,%Inh,IKK-epsilon,0%
same,%Inh,INSRR,0%
same,%Inh,INSR,0%
same,%Inh,IRAK1,39%
same,%Inh,IRAK3,0%
same,%Inh,IRAK4,24%
same,%Inh,ITK,14%
same,%Inh,[1],34%
same,%Inh,[2],0%
same,%Inh,[3],73%
same,%Inh,[4],0%
FC(F)(F)c1ccc(-c2nn3ncccc3c2-c2ccnc(Nc3cccc(C(F)(F)F)c3)n2)cc1 [GW828205],%Inh,HIPK2,0%
same,%Inh,HIPK3,0%
same,%Inh,HIPK4,11%
same,%Inh,HPK1,0%
same,%Inh,HUNK,32%
same,%Inh,ICK,0%
same,%Inh,IGF1R,3%
same,%Inh,IKK-alpha,0%
same,%Inh,IKK-beta,0%
same,%Inh,IKK-epsilon,0%
same,%Inh,INSRR,0%
same,%Inh,INSR,0%
same,%Inh,IRAK1,0%
same,%Inh,IRAK3,11%
same,%Inh,IRAK4,0%
same,%Inh,ITK,15%
same,%Inh,[1],0%
same,%Inh,[2],5%
same,%Inh,[3],0%
same,%Inh,[4],0%
COc1ccc(NC(=O)c2ccc(-c3cc(-c4nnc(C)o4)ccc3C)cc2)cc1 [GW595885],%Inh,HIPK2,0%
same,%Inh,HIPK3,10%
same,%Inh,HIPK4,0%
same,%Inh,HPK1,24%
same,%Inh,HUNK,3%
same,%Inh,ICK,4%
same,%Inh,IGF1R,0%
same,%Inh,IKK-alpha,25%
same,%Inh,IKK-beta,24%
same,%Inh,IKK-epsilon,0%
same,%Inh,INSRR,0%
same,%Inh,INSR,0%
same,%Inh,IRAK1,37%
same,%Inh,IRAK3,0%
same,%Inh,IRAK4,16%
same,%Inh,ITK,6%
same,%Inh,[1],9%
same,%Inh,[2],0%
same,%Inh,[3],12%
same,%Inh,[4],0%
Fc1ccc(-c2ncn(CCCNCc3ccccc3)c2-c2ccncc2)cc1,%Inh,HIPK2,23%
same,%Inh,HIPK3,45%
same,%Inh,HIPK4,0%
same,%Inh,HPK1,8%
same,%Inh,HUNK,7%
same,%Inh,ICK,12%
same,%Inh,IGF1R,4%
same,%Inh,IKK-alpha,0%
same,%Inh,IKK-beta,9%
same,%Inh,IKK-epsilon,10%
same,%Inh,INSRR,5%
same,%Inh,INSR,0%
same,%Inh,IRAK1,24%
same,%Inh,IRAK3,9%
same,%Inh,IRAK4,19%
same,%Inh,ITK,21%
same,%Inh,[1],0%
same,%Inh,[2],24%
same,%Inh,[3],36%
same,%Inh,[4],8%
